DT40 TDP1 CPT – DT40-hTDP1 cell growth loss with CPT; chicken DT40 Tdp1-/-;hTDP1 cells + 20 nM CPT, ATP luminescence, 48 h; Potency, µM (doses to about 46.2 µM), for inactives: at the top dose activity change, negative = growth inhibition, hits mostly inhibitors; 420,000 compounds, 12% hits; note: potency is the fitted concentration of half-maximal effect; % is set by controls: 0 for no effect and ±100 for the full control effect; nearly all actives have a fitted effect of over 55% in size
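Chicken DT40 Tdp1-/- cells complemented with human TDP1, 400 cells/well, exposed to compounds plus 20 nM camptothecin for at least 48 h at 37 C; viability read as ATP content by CellTiter-Glo luminescence.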
IL-1B inflam inh – blocks inflammasome-driven IL-1 beta release | AID 743279 | 360,000 compounds, 4.7% hits | THP-1 LPS/ATP IL-1B secretion, AlphaLISA, 16 h; active compounds read low | activity change, % at 57.5 µM; in the data active = activity change below about -50%; inconclusive = mostly about -30% to -49%; note: % is set by controls: 0 for no effect and ±100 for the full control effect
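THP-1 cells pretreated 1 hr with compounds (up to 57.5 uM final), then stimulated with LPS (250 ng/mL final) plus ATP (1.25 mM final); secreted IL-1B measured by AlphaLISA after 16 hr, decreased signal indicating inhibition.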
HepG2 tox – counter-screen for TGF-b inhibitors: cytotoxicity in HepG2 cells; HepG2 CAGA-GFP viability, ATP luminescence, 18 h; Potency, µM (top dose mostly 46.1 µM), without a hit: top-dose activity change, negative = cytotoxicity, most hits filed as cytotoxic; 410,000 compounds, 0.76% hits; AID 588856; note: potency is the fitted concentration of half-maximal effect
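HepG2 CAGA-GFP cells (1000/well, DMEM with 1% FBS) received compound, then TGF-beta at 500 pg/mL final, and were incubated 18 hours at 37 degrees C. Viability was read by CellTiter-Glo luminescence. Media-only wells were set as complete cell-killing and DMSO as no toxicity.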
TGFb SMAD3 inh – TGF-b pathway inhibition | HepG2 CAGA-GFP TGF-b/SMAD3 reporter, GFP fluorescence, 18 h; TGF-beta stimulated, 500 pg/mL final | Potency, µM (doses to about 46.1 µM), for inactives: at the top dose activity, negative = inhibition, usual class: inhibitors | 410,000 compounds, 1.2% hits | AID 588855; note: potency is the fitted concentration of half-maximal effect; % is set by controls: 0 for no effect and ±100 for the full control effect; nearly all actives have a fitted effect of over 65% in size
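TGF-beta reporter screen: HEPG2 CAGA-GFP, 1% FBS, 500 pg/mL TGF-beta final, 18 h; per-cell GFP summed per well; curves fitted and categorized by class.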
TDP1 inh – inhibitors of human tyrosyl-DNA phosphodiesterase TDP1; 350,000 compounds, 0.28% hits; Potency, µM (highest dose often 130 µM), for inactives: top-dose activity change, negative = inhibition, most hits filed as inhibitors; recombinant TDP1, AlphaScreen DNA substrate cleavage; AID 485290; note: potency is the fitted concentration of half-maximal effect; % is set by controls: 0 for no effect and ±100 for the full control effect; nearly all actives have a fitted effect of over 40% in size
Target sequence (Q9NUW8 whole entry, looked up): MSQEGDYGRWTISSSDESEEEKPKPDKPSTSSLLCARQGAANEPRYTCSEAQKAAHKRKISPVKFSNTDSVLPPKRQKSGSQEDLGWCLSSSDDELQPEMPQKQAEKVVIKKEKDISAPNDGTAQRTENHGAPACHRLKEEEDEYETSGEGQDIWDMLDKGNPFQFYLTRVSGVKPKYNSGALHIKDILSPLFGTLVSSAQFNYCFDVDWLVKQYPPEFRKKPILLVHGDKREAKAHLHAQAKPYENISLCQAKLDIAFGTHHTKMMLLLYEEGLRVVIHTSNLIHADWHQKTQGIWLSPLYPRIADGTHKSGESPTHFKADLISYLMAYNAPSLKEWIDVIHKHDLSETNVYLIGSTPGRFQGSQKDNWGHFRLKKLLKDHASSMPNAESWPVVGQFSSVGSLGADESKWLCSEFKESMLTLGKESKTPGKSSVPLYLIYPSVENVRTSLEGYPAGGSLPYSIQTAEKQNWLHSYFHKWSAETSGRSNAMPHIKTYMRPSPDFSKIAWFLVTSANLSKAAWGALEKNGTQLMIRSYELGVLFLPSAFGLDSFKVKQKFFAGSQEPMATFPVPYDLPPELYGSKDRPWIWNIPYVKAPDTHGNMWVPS
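Compounds were preincubated with Tdp1 (1 nM final) for 15 min at room temperature before substrate (15 nM final) started a 5 min reaction; beads (10 ug/ml final) were then added for 10 min before AlphaScreen detection.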
TDP1 cell noCPT – qHTS for Inhibitors of human tyrosyl-DNA phosphodiesterase 1 (TDP1): qHTS in cells in absence of CPT; DT40 Tdp1-/- hTDP1 cells, no CPT, ATP luminescence, 48 h; Potency, µM (series often up to 46.2 µM), for the others: at the top dose activity change, negative = growth inhibition, most hits filed as inhibitors; 420,000 compounds, 15% hits; note: potency is the fitted concentration of half-maximal effect; % is set by controls: 0 for no effect and ±100 for the full control effect; nearly all actives have a fitted effect of over 55% in size
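Growth of hTDP1-complemented DT40 Tdp1-knockout cells is measured by ATP luminescence after at least 48 hr compound exposure at 37 °C, with DMSO substituting for the 20 nM CPT used in the parallel screen.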
Starred values were filed as active, the others as inactive; ? = inconclusive; / = no result given; [ ] = remark or other dose. In the library only some 19% were active in any assay of this set; here they are far more common. Unless noted, calls come from the whole dose curve; as a rule, active = well fitted curve in the direction sought with a large enough effect; inconclusive = small, poorly fitted or top-dose-only effect, or another doubt; inactive = no such curve, though single readings can be large; an effect the other way counts as inactive or inconclusive.

SMILES	DT40 TDP1 CPT	IL-1B inflam inh	HepG2 tox	TGFb SMAD3 inh	TDP1 inh	TDP1 cell noCPT
Fc1ccc(-n2cc(CNCCc3ccccn3)c(-c3ccccc3Cl)n2)cc1	9.2µM*	-74.2*	4.0%	8.3%	7.2%	7.31µM*
Cc1cc(C)n2c(Nc3ccc4c(c3)OCCO4)c(C(C)C)nc2n1	8.2µM*	88.8	/	/	/	5.8µM*
CCN1Cc2cccc(C(=O)Nc3ccc(F)cc3)c2C1=O	-8.7%	/	-11.2%	0.5%	2.5%	-18.9%
CCOc1ccccc1NC(=O)CNC(=O)c1nn(-c2ccc(OC)c(OC)c2)c(=O)c2ccccc12	?	-7.7	0.8%	30.8%	0.7%	9.2µM*
COC(=O)c1c(C)[nH]c(C(=O)OC(C)C(=O)NC2CCCCC2C)c1C (stereo unspecified)	11.6µM*	-0.2	-0.7%	1.0%	/	?
COc1ccc(-c2csc(NC(=O)CN3C(=O)C4CC=CCC4C3=O)n2)cc1OC (stereo unspecified)	?	-0.4	-11.8%	-17.1%	/	8.2µM*
Cc1ccc(C)c(-n2cc(CNCCc3cnccn3)c(-c3ccccc3)n2)c1	?	?	-41.3%	?	/	?
COc1ccc(NCc2nnc3n2CCCCC3)c(OC)c1	-4.8%	/	-15.1%	0.1%	0.0%	3.9%
CCOc1ccc(-c2ncncc2-c2ccccc2OC)c(O)c1	13µM*	16.8	1.8%	3.8%	/	23.1µM*
Cc1cccc(NC(=O)c2ccc(-n3cccn3)c([N+](=O)[O-])c2)c1	-11.0%	?	-7.3%	?	-3.1%	-19.6%
C[C@H]1CN([C@@H](C)CO)C(=O)c2cccc(NC(=O)Nc3ccc(C(F)(F)F)cc3)c2O[C@H]1CN(C)C	20.6µM*	-9.3	-11.8%	-14.2%	-0.2%	?
O=C(NC1(C(F)(F)F)N=C(c2ccccc2)N(Cc2ccccc2)C1=O)c1ccc(F)cc1 (stereo unspecified)	20.6µM*	/	-38.1%	0.1%	3.2%	?
CCOc1cc(/C=C/C(=O)OCC(=O)NCc2ccco2)cc(Cl)c1OC	?	-3.9	12.4%	-10.6%	1.6%	?
Cc1nn(-c2ccccc2)c(OC(=O)c2ccc(Br)cc2)c1S(=O)(=O)c1ccccc1	-5.7%	/	1.4%	6.3%	0.0%	-1.6%
Cc1ccccc1N1CCN(CCCN2C(=O)CC(=C(c3ccccc3)c3ccccc3)C2=O)CC1	?	-18.3	-17.3%	?	7.4%	23.1µM*
Cc1ccc(-n2cc(CNCCn3nc(C)cc3C)c(-c3ccc(F)cc3)n2)cc1	14.6µM*	-91.2*	-65.1%	?	-1.2%	23.1µM*
CCOC(=O)CC1(NC(=O)c2cc(COc3ccc(F)c(F)c3)on2)CCCCC1	23.1µM*	27.3	-22.9%	?	-17.4%	18.4µM*
Cc1ccc2c(c1)c(=O)c1ccccc1n2CCCC(=O)Nc1ccc(F)cc1F	-28.1%	/	-1.6%	-0.8%	-9.3%[12.3 µM]	?
CCOC(=O)C1CCCN(C(=O)c2ccccc2NC(=O)c2nsc3ccccc23)C1 (stereo unspecified)	16.4µM*	/	-16.9%	0.0%	2.7%	?
Cc1cc(S(=O)(=O)Nc2noc3ccccc23)ccc1F	2.1%	-1.8	-9.3%	1.5%	/	12.6%
CN(C(=O)C1CC1)C1CCS(=O)(=O)C1 (stereo unspecified)	-15.9%	9.6	-11.3%	-1.0%	/	-8.2%
COc1ccc(C(C)=O)cc1CSc1nc(Nc2ccc(F)c(F)c2)c2ccccc2n1	?	/	-6.2%	0.0%	3.4%	23.1µM*
CC(Oc1ccc2c3c(c(=O)oc2c1)CCCC3)C(=O)NCCN1CCOCC1 (stereo unspecified)	-24.7%	8.4	0.7%	-1.0%	2.0%	2.4%
COc1cc(/C=N/NC(=O)c2cc(-c3ccccc3)nc3ccccc23)ccc1O	?	47.7	-20.9%	0.0%	/	?
Oc1c(Br)cc(CNC2CCCCC2)cc1Br	-11.4%	10.7	-5.4%	6.3%	/	-24.8%
SMILES	DT40 TDP1 CPT	IL-1B inflam inh	HepG2 tox	TGFb SMAD3 inh	TDP1 inh	TDP1 cell noCPT
COc1ccc(OC)c(S(=O)(=O)NCCc2csc3nc(-c4ccccc4)nn23)c1	-26.7%	/	-20.0%	-23.5%	-2.6%	?
COc1ccc(CC2(CO)CCN(Cc3cccc4nccnc34)CC2)cc1	2.5%	-14.3	6.9%	2.6%	-8.3%	-28.2%
COc1ccc(N2CCN(CCCNC(=O)Nc3ccccc3Cl)CC2)cc1	?	/	-32.8%	?	7.5%	20.6µM*
CCC/C=C(\CCC)C(NC(=O)c1ccccc1)c1ccccc1 (stereo unspecified)	/	/	/	/	7.5%	/
CNc1ncnc2c1ncn2[C@H]1CN(Cc2ccc(-c3ccccc3)cc2)C[C@@H](CO)O1	?	1.4	-22.2%	14.0%	/	23.1µM*
COc1ccc(-n2c(COc3cccc4ccccc34)nnc2SCC#N)cc1	?	-21.2	-0.2%	?	4.7%	?
Cc1ccc(Cc2c(-c3ccc(Cl)cc3)nc3ccc(Cl)cn23)cc1	?	6.2	-1.4%	-5.5%	/	20.6µM*
CC(=O)N(C)c1ccc(C=C2C=Cc3ccccc32)cc1	9.2µM*	-78.4*	-27.0%	-7.2%	/	9.2µM*
CCC(=O)Nc1ccc(C)cc1-c1nc2ccccc2n(CC(=O)c2ccc(C)cc2)c1=O	?	/	-2.1%	-3.4%	2.9%	-19.5%
Cc1ccc(CN2C(=O)c3ccccc3Sc3ccc(C(=O)N4CCOCC4)cc32)cc1	?	/	-30.7%	?	10.4%	?
Cc1ccc(N2C(=O)CSC23C(=O)N(CC(=O)NC2CCCCC2)c2ccccc23)cc1C (stereo unspecified)	-16.7%	/	-2.3%	-1.5%	2.1%	?
COc1ccccc1C1CC(c2c(-c3ccccc3)c3cc(Cl)ccc3[nH]c2=O)=NN1S(C)(=O)=O (stereo unspecified)	25.9µM*	-10.7	-20.5%	?	0.0%	29.1µM*
COC(=O)NC(=S)Nc1ccc(Oc2ccc(Cl)cc2Cl)c(Cl)c1	9.2µM*	47.8	-71.5%	-24.1%	4.7%	4.61µM*
CC(C)(C)N=C1NN=C(c2cc3ccccc3o2)CS1	?	-19.6	-9.5%	-16.0%	8.2%	23.1µM*
COC(=O)c1ccc(N2C(c3cc(OC)cc(OC)c3)=Cc3ccc(OC)cc3C2CC(=O)c2ccco2)cc1 (stereo unspecified)	?	-8.4	/	/	/	?
O=C(CC1Sc2ncnn2C1=O)Nc1ccc(Br)cc1 (stereo unspecified)	2.06µM*	-11.5	12.3%	25.3%	-2.2%	4.61µM*
CCC(=O)C1=C(c2ccc(F)cc2)N(C(=O)CC)n2c(nnc2-c2ccc(OC)cc2)S1	4.11µM*	/	8.1%	3.7%	0.0%	2.91µM*

Compound activity deposited in PubChem by National Center for Advancing Translational Sciences (NCATS).
